High-throughput results from PubChem.
Autofluor counter: compound fluorescence in toxin protease inhibitor counterscreen | compound autofluorescence counterscreen, microsphere flow cytometry; stronger effect = higher value | fluorescence intensity (concentration not given with the values) | actives 3.1% (n = 360,000) | AID 624483; in the data active = fluorescence intensity above about 16000; inconclusive = no clear call, values can overlap the other calls
BoNT-A LC inh2: BoNT/A light chain protease inhibitors, primary screen, biochemical, flow cytometry, MLPCN library. Botulinum neurotoxin type A light chain protease (Clostridium botulinum A str. ATCC 3502). multiplex microsphere protease substrate cleavage. inhibition, % at 10 µM. actives 0.17% (n = 360,000). AID 588499, 2011
Anthrax LF inh2: Bacillus anthracis LF protease inhibitors, primary screen, biochemical, multiplex microsphere, MLPCN library | Lethal factor (Bacillus anthracis), P15917 | multiplex microsphere protease cleavage assay | inhibition, % at 10 µM | actives 0.12% (n = 360,000)
BoNT-F LC inh: BoNT/F light chain protease inhibitors, primary screen, biochemical, flow cytometry, MLPCN library; Botulinum neurotoxin type F light chain protease (Clostridium botulinum); inhibition, % at 10 µM; Multiplex microsphere protease cleavage assay; actives 0.22% (n = 360,000); in the data active = inhibition above about 35%, passing the limit was not always enough; inconclusive = no clear call, values can overlap the other calls
Each line names hits and unclear results; the compound was inactive in the other large screens. Only some compounds are listed: those with a hit (about 3.5% of all), similar ones and a draw of the others. Rule as the data show it, unless noted: active = inhibition above about 30%; inconclusive = no clear call, values can overlap the other calls; inactive = below that.

COc1cccc(C(=O)Nc2c(F)c(F)c(F)c(F)c2F)c1	Autofluor counter 20193
O=C(NC(Cc1ccccc1)C(=O)N1CCN(S(=O)(=O)c2ccccc2)CC1)c1ccccc1 (stereo not drawn)	none
COc1ccccc1CCNC(=O)CCNS(=O)(=O)c1ccc(NC(C)=O)cc1	none
Oc1c(Br)cc(CNC2CCCCC2)cc1Br	none
COc1ccc(N(CC(=O)Nc2cccc(C)c2C)S(=O)(=O)c2c(C)[nH]c(=O)[nH]c2=O)cc1	none
O=C1CC(=O)N(c2ccc(Cl)cc2Cl)C(=O)N1	Autofluor counter 21690
CC(=O)c1c(C(C)=O)c(C)n(-c2ccc(O)cc2)c1C	Autofluor counter 21526
CC(=O)N[C@@H](Cc1c[nH]c2ccccc12)C(=O)NC1CCCc2ccccc21 (stereo partly drawn)	none
COc1ccc(C(CNC(=O)c2ccc(Cl)c(S(=O)(=O)N3CCCC3)c2)N2CCCC2)cc1 (stereo not drawn)	Autofluor counter 30581
CCN(CC)S(=O)(=O)c1ccc(O)c(C(=O)OCC(=O)N2c3ccccc3CC2C)c1 (stereo not drawn)	none
CCNc1c(NS(=O)(=O)c2ccc(Cl)s2)c(=O)oc2ccccc12	none
COc1ccc(OC)c(NC(=O)C2CCN(c3cc(-c4ccccc4)nc4ncnn34)CC2)c1	Autofluor counter 22638
COc1ccccc1CN(C)C[C@H]1OCc2cnnn2CCCC(=O)N([C@H](C)CO)C[C@@H]1C	none
COC(=O)c1cc(NC(=O)COC(=O)C2COc3ccccc3O2)cc(C(=O)OC)c1 (stereo not drawn)	none
CC(C)C(OC(=O)c1nsc(Cl)c1Cl)C(=O)NCc1ccccc1 (stereo not drawn)	none
CS(=O)(=O)N1CCN(c2ccc(NC(=O)c3ccc(-c4ccc(Cl)cc4)o3)cc2)CC1	Autofluor counter 17675
CC1(C)CC(=O)c2c(oc3cc(O)c(O)cc23)C1	Autofluor counter 17024
CCOC(=O)c1nn(-c2ccccc2)c(=O)cc1SC(C)C	none
O=C(O)CNC(=O)c1ccc(S(=O)(=O)N2CCOCC2)cc1	Autofluor counter 20309
Cc1coc2c1c(C)cc1oc(=O)c(CC(=O)NCC(=O)NCC(=O)O)c(C)c12	none
COc1ccccc1N1CCN(Cc2ccccc2Cl)CC1	Autofluor counter 23767
CCC(=O)c1ccc(OCC(O)CN2CCN(c3ccc(F)cc3)CC2)cc1 (stereo not drawn)	Autofluor counter 19445
COc1ccc(NC(=O)C2(C)Cc3c(-c4ccc(C(N)=O)cc4)ccnc3O2)cn1 (stereo not drawn)	none
Cn1c(SCc2nc(-c3ccccc3)no2)nnc1-c1cccs1	Autofluor counter 20460, BoNT-A LC inh2 inconclusive
CCOCCCN(C(=O)Cn1nnc(-c2ccc(C)o2)n1)C(C(=O)NC1CCCC1)c1ccco1 (stereo not drawn)	none
O=C(Nc1ccc(Oc2cccnc2)cc1)c1ccc([N+](=O)[O-])cc1	none
CN(C)/C=C/C(=O)c1cnc(-c2cccc(Cl)c2)s1	BoNT-F LC inh 42
C[C@H](NC(=O)c1nc[nH]c1C(=O)NCCCCCN)C(=O)OCc1ccccc1	none
C=CCNC(=O)CCCCCNS(=O)(=O)c1ccc(OC)cc1	Autofluor counter 23119
CC1=NN(c2ccccc2)C(=O)/C1=C/C=C/c1ccccc1	none
Clc1ccccc1-c1nnc2sc(-c3ccccn3)nn12	Autofluor counter 21229, BoNT-A LC inh2 inconclusive
CC(NC(=O)c1ccccc1)c1ccc(Br)cc1 (stereo not drawn)	none
COCCn1c(=S)[nH]c2cc(C(=O)N3CCN(C4CCCCC4)CC3)ccc2c1=O	none
O=C(CSc1nnc2ncccn12)Nc1cccc2ccccc12	none
Cc1ccc(C(CC(=O)N2CCCC2)c2ccccc2)c(O)c1 (stereo not drawn)	none
CC(C)C(NC(=O)c1ccccc1F)C(=O)NCCCn1ccnc1 (stereo not drawn)	none
CN(C(=O)c1cccc(NC(=O)Cc2ccc(NC(=O)C3CCCN(S(=O)(=O)c4cccc([N+](=O)[O-])c4)C3)cc2)c1)C1CCCC1 (stereo not drawn)	none
CCc1nc(NCc2ccc3c(c2)OCO3)c2oc3ccccc3c2n1	Autofluor counter 23489, BoNT-A LC inh2 inconclusive
Cc1ccccc1-c1nc(CN2CCC(C(=O)NCCCN3CCCC3)CC2)c(C)o1	Autofluor counter 17690
COc1cc(-c2noc(-c3cccc(Cl)c3)n2)cc(OC)c1OC	Autofluor counter 22311
O=S(=O)(Cc1ccccc1)Oc1ccccc1	BoNT-F LC inh inconclusive
O=C(Nc1ccc2c(c1)OCCO2)C1CCN(S(=O)(=O)c2ccc3c(c2)OCCO3)CC1	Autofluor counter 21484
CC(C)Cn1nnc2c(=O)oc3ccccc3c21	Autofluor counter 24285, BoNT-A LC inh2 inconclusive
Nc1cccc(-c2c[nH]c3ncc(-c4cccnc4)cc23)c1	none
Cc1occc1C(=O)NC(C)c1ccc2c(c1)OCO2 (stereo not drawn)	none
Cn1nc(C(F)(F)F)c(/C=N/OC(=O)c2ccccc2Cl)c1SCc1ccccc1Cl	Autofluor counter 22148
CCC(CC)NC(=O)C1CCN(S(=O)(=O)c2cccs2)CC1	Autofluor counter 23956
CC(C)C(=O)Nc1cccc(-c2cnc3ccccc3n2)c1	Autofluor counter 20196
Cn1c(=O)n(CC(=O)NCc2cccnc2)c2ccccc21	Autofluor counter 24061
Cc1c(C(=O)N2CCC3(CC2)OCCO3)oc2ccccc12	Autofluor counter 18025
COc1ccc(CN2C(=O)NC3(CCCCC3)C2=O)cc1F	Autofluor counter 22242, BoNT-A LC inh2 inconclusive
O=C1N=C(N2CCOCC2)S/C1=C1\C(=O)N(Cc2ccccc2)c2ccccc21	Autofluor counter 16736
COc1cccc(NC(=O)CN2C(=O)C3(OCCCO3)c3ccccc32)c1	Autofluor counter 22688, BoNT-A LC inh2 inconclusive
Cc1ccc(C(=O)c2cc3ccccc3o2)cc1[N+](=O)[O-]	none
Cc1ccc(Cl)cc1NC(=O)c1cc(NC(=O)C2CCCCC2C(=O)O)ccc1N1CCOCC1 (stereo not drawn)	none
Cc1cccc(S(=O)(=O)NC(=O)C2(C)CCN2C(=O)c2ccccc2CCc2ccccc2)c1 (stereo not drawn)	none
Cn1c(CCNC(=O)c2cccs2)nnc1SCC(=O)N1CCN(c2ccccc2)CC1	Autofluor counter 23569, BoNT-A LC inh2 inconclusive
CC(=O)NCCc1nc2cc(NC(=O)c3ccc(F)cc3)ccc2n1C	none
COc1ccccc1C(C(C(=O)c1ccccc1)N1CCOCC1)N1CCOCC1 (stereo not drawn)	none
CCc1ccccc1NC(=O)NNC(=O)CCc1ccc(OC)cc1	none
CC(C)(C)c1ccc(C(=O)NCC(=O)N2CCCCCC2)cc1	none
COc1ccc(N2CCN(C(=O)c3ccc(S(=O)(=O)N4CCCC4)cc3)CC2)cc1	none
Cc1ccc(CC2C(=O)N(C)C(=O)N(C)C2=O)s1	Autofluor counter 21258, BoNT-A LC inh2 inconclusive
Cc1ccccc1NC(=O)OCc1cn(-c2ccc(Cl)cc2)nn1	Autofluor counter 22413
O=C(NC1CCCCC1)n1c(=O)oc2ccc(Cl)cc21	Autofluor counter 23566
CC(=O)c1ccccc1NC(=O)COC(=O)/C=C/c1ccc(OC(F)F)cc1	BoNT-F LC inh inconclusive
Cc1cccc(-n2nnnc2SCC(=O)c2cc(C)n(Cc3ccco3)c2C)c1	Autofluor counter 22516, BoNT-A LC inh2 inconclusive
Cc1noc(C)c1C(=O)N(CC(=O)Nc1ccc(Cl)c(C(F)(F)F)c1)Cc1ccco1	none
